Results taken from PubChem BioAssay (Tox21).
Values without a mark were called inactive. Active and inactive are the calls of the source. Calls follow the shape of the full dose curve.

Target: Thyrotropin-releasing hormone receptor (Homo sapiens) (UniProt P34981)
Assay: qHTS assay to identify small molecule agonists of the thyrotropin-releasing hormone receptor (TRHR) signaling pathway (AID 1346891);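 as to activation: HEK293 cells expressing TRHR with calcium dye readout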
Details: TRHR-HEK293 calcium fluorescence, agonist mode; series mostly up to 57.6 µM; activation: at the top concentration
Description: National Center for Advancing Translational Sciences [NCATS] NIH Chemical Genomics Center [NCGC] U.S. Environmental Protection Agency [EPA] National Institutes of Environmental Health Sciences [NIEHS] National Toxicology Program [NTP] Assay overview: Thyrotropin-releasing hormone (TRH) receptor (TRHR) is a G-protein-coupled receptor which binds the tripeptide thyrotropin releasing hormone. TRHR is found in the brain and, when bound by TRH, acts (through phospholipase C) to increase intracellular inositol trisphosphate. It plays a crucial role in the anterior pituitary where it controls the synthesis and secretion of thyroid stimulating hormone and prolactin. The TRHR-Hek293 assay is a cell-based assay, and it has the potential to screen G protein-coupled receptors. A compound/drug can either activate (agonist) or suppress (antagonist) GPCRs that can be monitored by levels of intracellular calcium. Using this assay, the Tox21 10K compound library was screened to identify potential TRHR agonists.
Assay Protocol Summary: The TRHR-Hek293 cells were dispensed at 1500cells/4uL/well in 1536-well black-clear bottom plates using a Multidrop dispenser. After the assay plates were incubated at a 37 C/5% CO2 incubator for 18 hours, 4 uL of Dye-Loading Solution was added to each well. The plates were incubated at 37 C for 2 hours. For agonist mode, 23 nL of compounds dissolved in DMSO, positive controls or DMSO only was transferred to the assay plate by a pin tool. The fluorescence intensity in the plates was measured using FDSS 7000EX kinetic plate reader for 3 min at 1 sec intervals. Each test compound was measured at 15 concentrations and in triplicates.
% is scaled to controls: 0 for no effect and ±100 for the full control effect; potency is read from the fitted curve at half-maximal effect.

Thyrotropin-releasing hormone receptor (Homo sapiens), sequence (P34981 whole entry, looked up): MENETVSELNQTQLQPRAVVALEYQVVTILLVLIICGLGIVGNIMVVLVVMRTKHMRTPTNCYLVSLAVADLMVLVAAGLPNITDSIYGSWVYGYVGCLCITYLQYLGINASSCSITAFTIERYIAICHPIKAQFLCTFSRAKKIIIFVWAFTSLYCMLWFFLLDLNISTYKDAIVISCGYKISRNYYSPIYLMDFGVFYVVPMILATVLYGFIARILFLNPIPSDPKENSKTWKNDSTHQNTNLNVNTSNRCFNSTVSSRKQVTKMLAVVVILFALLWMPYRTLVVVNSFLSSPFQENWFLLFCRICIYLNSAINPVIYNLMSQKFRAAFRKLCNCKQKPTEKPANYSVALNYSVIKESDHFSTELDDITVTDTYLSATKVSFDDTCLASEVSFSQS

| SMILES | activation | Potency |
| --- | --- | --- |
| COc1cccc(-c2ccc(/C=C\CN3CCCCCC3)cc2Cl)c1 | 6.98% | – |
| Oc1ccc(Cl)cc1C1CCCC1 | 4.87% | – |
| Cc1ccc2nc(-c3ccc(N)cc3)sc2c1S(=O)(=O)O | 0.0811% [at 26.5 µM] | – |
| Cc1ccc(C=O)cc1 | -0.0379% [at 26.5 µM] | – |
| CC(CC(C)(C)C)CC(C)(C)CC(C)(C)C (stereo not given) | -0.531% [at 26.5 µM] | – |
| Oc1ccc(C2(c3ccc(O)c(C4CCCCC4)c3)CCCCC2)cc1C1CCCCC1 | -0.0294% | – |
| CC(C)(c1ccc(Oc2ccc(N)cc2)cc1)c1ccc(Oc2ccc(N)cc2)cc1 | 0.247% | – |
| C=Cc1ccc(O)c(OC)c1 | -0.707% | – |
| c1ccc(C[P+](c2ccccc2)(c2ccccc2)c2ccccc2)cc1 | 2.05% | – |
| CCC(O)CO (stereo not given) | -0.0134% | – |
| Cc1ccc(N=Nc2c(O)ccc3ccccc23)c(C)c1 | 0.0261% [at 26.5 µM] | – |
| COCCC(=O)OC | -0.34% | – |
| CCCCC/C=C\C=C\C(=O)OCC | -1.08% | – |
| CCCOC(=O)c1ccc(O)cc1 | 0.999% | – |
| O=C1CCCCCCCCCCCCCC1 | 0.726% | – |
| CC/C=C(\C)C=O | 0.0031% | – |
| Nc1cc([N+](=O)[O-])cc(Cl)c1O | 0.0189% | – |
| C/C(=N\[Si](C)(C)C)O[Si](C)(C)C | -0.231% | – |
| Clc1nc(C(Cl)(Cl)Cl)c(Cl)c(Cl)c1Cl | -0.258% | – |
| O=C(NCc1ncc(C(F)(F)F)cc1Cl)c1c(Cl)cccc1Cl | -0.648% | – |

| SMILES | activation | Potency |
| --- | --- | --- |
| C=C(C)CCO | -0.0517% | – |
| Cc1ccc2sc3cccc(C)c3c2c1 | -0.0238% | – |
| C=C[Si](C)(C)Cl | 0.0082% [at 5.23 µM] | – |
| CCCCNc1ccc(NCCCC)c2c1C(=O)c1ccccc1C2=O | -0.167% [at 11.8 µM] | – |
| CCOc1ccc([N+](=O)[O-])cc1 | 8.45% | – |
| CC(O)(c1ccc(Cl)cc1)c1ccc(Cl)cc1 | 20.1% | – |
| CC1=C(/C=C/C(C)=C/C=C/C(C)=C\C(=O)O)C(C)(C)CCC1 | 5.05% | – |
| CC(C)(C)c1cc(CCC(=O)OCCSCCOC(=O)CCc2cc(C(C)(C)C)c(O)c(C(C)(C)C)c2)cc(C(C)(C)C)c1O | 0.311% [at 26.5 µM] | – |
| CCCCCCCCc1ccc(Nc2ccc(CCCCCCCC)cc2)cc1 | 0.945% [at 26.5 µM] | – |
| NCc1cccc(C2CCN(C(=O)c3ccc(C#Cc4ccccc4F)o3)CC2)c1 | 2.48% | – |
| [Cl][Dy]([Cl])[Cl] | -0.565% | – |
| COc1cc(OC)nc(NC(=O)NS(=O)(=O)Nc2ccccc2C(=O)N(C)C)n1 | -0.23% | – |
| CC1(C)[C@H]2CC[C@]1(C)C(=O)C2 | 0.0682% | – |
| N#Cc1ccc(C/C(=N/NC(=O)Nc2ccc(OC(F)(F)F)cc2)c2cccc(C(F)(F)F)c2)cc1 | 0.403% | – |
| C=C1C(CCl)(CCl)C2(Cl)C(Cl)C(Cl)C1(Cl)C2(Cl)Cl (stereo not given) | 2.8% | – |
| O=C1Cc2ccccc2C1 | 0.312% | – |
| NCc1ccco1 | 0.453% | – |
| CCOc1nc(F)cc2nc(S(=O)(=O)Nc3c(Cl)cccc3C(=O)OC)nn12 | 1.6% | – |
| NC(=O)C1CO1 (stereo not given) | -0.0242% | – |
| CCN(CC)c1ccc2c(c1)Oc1cc(N(CC)CC)ccc1C21OC(=O)c2ccccc21 | – | 15.1 µM (active) |
